Reference: PubChem BioAssay (NCI)
This is part of a sample that, as a whole, favours compounds with a hit. Of some 83,000 tested, about 20% had one in any assay.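 Interpretation: 100, growth as untreated; towards 0, rising growth inhibition; 0, no net growth; 0 to -100, cell death. Compounds scoring below 10 were considered active.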 A number with no mark means an inactive call. The source made the active and inactive calls.

Legend:
Experiment in all cases: NCI-60 one-dose screen, 48 h (100 = growth as untreated, 0 = no growth, -100 = all killed)
Settings in all cases: 10 µM
[1] = tested on: NCI-H23 lung
[2] = tested on: NCI-H226 lung
[3] = tested on: HOP-62 NSCLC
[4] = tested on: NCI-H460 lung
[5] = tested on: NCI-H522 lung
[6] = tested on: A549/ATCC NSCLC
[7] = tested on: 786-0 renal
[8] = tested on: COLO 205 colon
[9] = tested on: NCI-H322M lung
[10] = tested on: HOP-92 NSCLC

SMILES	growth [1]	growth [2]	growth [3]	growth [4]	growth [5]	growth [6]	growth [7]	growth [8]	growth [9] [%]	growth [10]
CC12CC3CC1C(C(=O)O2)C3C(=O)O (configuration not stated)	96.8%	105%	98.9%	108%	96%	96.3%	108%	102%	–	–
Cc1cc(Cc2cc(C)c(N)cc2N)c(N)cc1N	86.6%	81.7%	88.1%	101%	89.4%	85.2%	104%	92.8%	–	–
O=C(O)CCC(NC(=O)OCc1ccccc1)C(=O)O (configuration not stated)	101%	98.8%	–	111%	99.6%	–	104%	113%	98.6	95.9%
CSC(=N\N=C\c1ccc(N(C)C)cc1)/N=C/N(C)C	112%	90%	–	95.4%	107%	103%	103%	110%	102	–
CC(=O)Cc1ccc(-c2ccccc2)cc1	95.6%	91.5%	–	103%	111%	94.8%	105%	115%	85.9	–
Nc1ncnc2c1nc(N)n2C1OC(CO)C(O)C1O (configuration not stated)	-22.9% (active)	-75.4% (active)	-52.9% (active)	-60.3% (active)	–	-25.8% (active)	-85.6% (active)	-86.8% (active)	–	-29.8% (active)
C=CCCCCCCCCCOC(C)=O	100%	96.7%	–	109%	102%	–	108%	110%	102	90.2%
CC(=O)OC(C(=O)O)c1ccccc1 (configuration not stated)	111%	110%	112%	–	107%	106%	109%	118%	–	80.4%
CCOC(=O)CNN	102%	90.7%	–	99.6%	96.7%	101%	106%	110%	98	99.4%
COc1cccc(O)c1O	56.3%	101%	–	103%	79%	101%	88.1%	108%	98.6	93.7%
CC(=O)NC(N)=S	103%	103%	110%	105%	95.6%	96.1%	105%	120%	–	89.7%
O=C(/C(=N/O)c1ccccc1)c1ccccc1	105%	91.2%	–	108%	109%	98.1%	98.1%	115%	95.8	96.6%
CCOC(=O)CSc1c([N+](=O)[O-])ncn1C	95.6%	105%	98.6%	104%	99.9%	97.6%	111%	110%	–	113%
C=CCc1cc(C(C)=O)cc(OC)c1O	108%	109%	122%	97.8%	102%	95.8%	104%	118%	–	125%
Cc1cc(=O)n(-c2ccc(F)cc2)[nH]1	103%	98.3%	–	106%	97.6%	102%	105%	107%	95.6	–
N#Cc1ccc(OC(=O)Nc2ccc(Cl)c(Cl)c2)cc1	39.6%	63.7%	–	99.8%	24.5%	47.2%	89.5%	96.3%	89.4	–

SMILES	growth [1]	growth [2]	growth [3]	growth [4]	growth [5]	growth [6]	growth [7]	growth [8]	growth [9] [%]	growth [10]
Cc1cc(OCCO)cc(C)c1Cl	106%	108%	111%	114%	114%	104%	97.3%	123%	–	114%
O=C1C=CC(=O)N1c1ccc(I)cc1Cl	100%	108%	90.7%	109%	-29.7% (active)	46%	97%	113%	–	–
O=[N+]([O-])c1cccc2nsnc12	108%	93.9%	99.5%	103%	103%	104%	114%	107%	–	–
CC(C)=NNC(N)=S	77.7%	83.7%	–	83.4%	88%	92.6%	104%	83.5%	104	85.8%
COC(=O)Nc1cccc(Cl)c1OC	107%	96.5%	–	38.2%	92.7%	106%	104%	127%	107	–
Cc1ncc(C#N)c(N)n1	99%	94.8%	–	102%	102%	106%	96.4%	107%	89.1	87.1%
CN(C)c1nc2c([nH]1)c(=O)n(C)c(=O)n2C	99.8%	81.2%	–	103%	73.1%	92.2%	105%	–	105	–
Cc1ccc(C(=O)NC2c3ccccc3Oc3ccccc32)cc1	70.4%	79%	32.2%	59.8%	–	48.9%	25.7%	73.6%	–	62.1%
O=C(O)/C=C/c1ccc2c(c1)CCC2	113%	105%	94.6%	103%	–	106%	101%	105%	–	–
Cc1nc2ccccc2c2nnc(SCC(=O)N(Cc3ccccc3)c3ccccc3)n12	89.1%	94%	95.7%	107%	70.9%	–	103%	101%	–	82.5%
O=c1[nH][nH]c(=O)c2cc([N+](=O)[O-])ccc12	101%	–	102%	111%	90.6%	108%	106%	99.6%	123	107%
COc1ccc2c(c1)CCc1c-2n[nH]c1-c1[nH]nc2c1CCc1cc(OC)ccc1-2	75.4%	–	66%	53.5%	34%	79%	64.7%	67.8%	90.5	84.6%
O=C(O)CCCc1ccccc1	103%	108%	–	115%	–	102%	97.4%	110%	–	105%
S=C1CCCCCN1	105%	–	92.9%	106%	105%	101%	107%	111%	99.5	103%
COC(=O)c1ccc(C(C)C)cc1	100%	–	87.8%	114%	79.3%	90.5%	100%	98%	95.8	82.7%
CC(=O)OCC(=O)[C@@]1(O)CC[C@H]2[C@@H]3CC[C@@H]4C[C@H](O)CC[C@]4(C)[C@H]3C(=O)C[C@@]21C	103%	–	105%	108%	90.4%	101%	105%	105%	131	93.4%
